Screening results: PubChem, National Center for Advancing Translational Sciences (NCATS)
Compounds with a hit are over-represented: about 2.4% of the library has one in this group of screens.
D2 antagonist – HTS Assay for Allosteric Antagonists of the Human D2 Dopamine Receptor: Primary Screen for Antagonists; 340,000 tested, 2% active; AID 485344, 2010; D(2) dopamine receptor (Homo sapiens), P14416; HEK293 TREx D2 cells, calcium flux, dopamine EC80; inhibition, % at 10 µM; in the data active = inhibition above about 30%; inactive = below that, where a call was filed; note: 0% is about no effect
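Calcium flux kinetic readout in an inducible HEK293 TREx D2 line plated overnight at 30 C. After 180 s compound exposure, an EC80 dopamine challenge follows with another 180 s kinetic read to detect antagonism.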
D2 PAM-1 – Beta-Arrestin HTS for Positive Allosteric Modulators of the Human D2 Dopamine Receptor: Potentiators | 360,000 tested, 0.23% active | AID 624464, 2012 | DiscoveRx D2 beta-arrestin cells, luminescence, 90 min; 100% = 57 uM dopamine signal | potentiation, % (no concentration beside the values) | D(2) dopamine receptor (Homo sapiens), P14416; in the data active = potentiation above about 50%; inconclusive = mostly about 30% to 49%
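PathHunter D2 cells, attached overnight at 37 deg C, received compound in DMSO plus dopamine at EC20 (50 nM final) for 90 min at 37 deg C. Beta-arrestin recruitment was read as luminescence after 1 h with detection reagent at ambient temperature.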
D2 PAM-2 – HTS Assay for Positive Allosteric Modulators of the Human D2 Dopamine Receptor: Primary Screen for Potentiators | D(2) dopamine receptor (Homo sapiens), P14416 | 340,000 tested, 0.34% active | AID 485347, 2010 | HEK293 T-REx D2, calcium flux, EC20 dopamine potentiation | potentiation, % at 10 µM;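 active = potentiation over 3 SD above the plate norm, cut at about 30% in these data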; note: 0% is about no effect
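Potentiation of an EC20 dopamine calcium response measured kinetically over 180 s, after a preceding 180 s compound-only read flagging agonists. Cells: inducible Hek293 Trex D2 line, 4000/well, cultured overnight at 30 C before dye loading.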
D2 ag-1 – HTS Assay for Allosteric Agonists of the Human D2 Dopamine Receptor: Primary Screen for Agonists. D(2) dopamine receptor (Homo sapiens), P14416. HEK293 T-REx D2 cells, calcium flux agonist mode. activation, % at 2 µM. 340,000 tested, 0.53% active. AID 485358, 2010;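 active = activation over 3 SD above normal in the single-dose calcium agonist read, cut at about 30% in these data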; note: 0% is about no effect
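In this primary screen, compounds producing a positive calcium signal within 180 s of addition to tetracycline-induced, force-coupled HEK293 Trex D2 cells are flagged; cells are dye-loaded with a no-wash calcium kit beforehand.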
D2 ag-2 – Beta-Arrestin HTS for Positive Allosteric Modulators of the Human D2 Dopamine Receptor: Agonists | D(2) dopamine receptor (Homo sapiens), P14416 | DiscoveRx PathHunter D2 beta-arrestin, luminescence, 90 min; 100% = 57 uM dopamine signal | activation, % (test concentration not listed) | 360,000 tested, 0.084% active | AID 624465, 2012; in the data active = activation above about 40%; inconclusive = between about 15% and that limit
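DiscoveRx PathHunter D2 beta-arrestin cells (2,100/well) attached overnight, then compound-stimulated 90 min at 37 C in HBSS/10 mM HEPES/0.1% Tween-20 buffer; beta-galactosidase complementation read by luminescence after 1 h at ambient temperature. Dopamine 57 uM final (EC100) as control.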
D3 arrestin ag – qHTS of D3 Dopamine Receptor Agonist: D3 Dopamine Receptor B-arrestin Agonist Confirmatory Assay | shares compounds with D2 ag-1 | DiscoveRx D3 beta-arrestin cells, luminescence, 90 min | 2,300 tested, 4% active | Potency, µM (top dose mostly 76.9 µM), for inactives: at the highest dose activation, hits mostly activators | AID 720506, 2013;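 note: potency is the fitted concentration of half-maximal effect; 100% = dopamine control response; nearly all actives have a fitted effect of over 70% in size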
Target sequence (P35462 whole entry, looked up): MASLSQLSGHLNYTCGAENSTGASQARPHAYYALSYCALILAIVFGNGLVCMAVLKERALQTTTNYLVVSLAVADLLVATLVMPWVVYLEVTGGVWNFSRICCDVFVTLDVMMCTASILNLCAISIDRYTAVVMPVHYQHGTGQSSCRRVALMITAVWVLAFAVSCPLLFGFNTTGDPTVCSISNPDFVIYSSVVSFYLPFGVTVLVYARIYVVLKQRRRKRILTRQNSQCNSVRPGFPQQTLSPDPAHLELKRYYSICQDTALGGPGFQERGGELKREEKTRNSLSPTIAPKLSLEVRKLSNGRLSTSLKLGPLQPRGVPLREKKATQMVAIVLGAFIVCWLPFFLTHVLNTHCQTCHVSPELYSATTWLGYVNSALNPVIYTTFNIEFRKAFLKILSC
D2 ag-3 – qHTS of D3 Dopamine Receptor Agonist: D2 Dopamine Receptor B-arrestin Agonist Counterscreen; shares compounds with D2 ag-1; DiscoveRx PathHunter D2 beta-arrestin, luminescence, 90 min; response scale: percent relative to full dopamine signal; Potency, µM (doses to about 76.9 µM), for inactives: at the top dose activation, usual class: activators; 2,300 tested, 5.9% active; AID 720507, 2013; note: potency is the fitted concentration of half-maximal effect; % of control where 0% means no effect; nearly all actives have a fitted effect of over 70% in size
An asterisk follows results filed as active; ? = inconclusive; · = no result shown. Unless noted, calls come from the whole dose curve; as a rule, active = well fitted activation curve with a large enough effect; inconclusive = small, poorly fitted or top-dose-only effect; inactive = flat fitted curve, though single readings scatter.

SMILES | D2 antagonist | D2 PAM-1 | D2 PAM-2 | D2 ag-1 | D2 ag-2 | others
O=C(CN1CCN(c2ccccn2)CC1)Nc1ccc(F)c(F)c1 | 17.5 | 3.4 | -18.4 | 52.2* | ? | D3 arrestin ag=?;D2 ag-3=15.6%
N#Cc1ccc(Sc2ccccn2)c([N+](=O)[O-])c1 | 37.7* | 3.0 | 10.7 | 0.2 | 3.7
CNc1nc(CC(C)=O)ns1 | -5.7 | -8.9 | 20.7 | -0.4 | -1.4
Cc1c(-c2ccccc2)nc2ccccc2c1C(=O)OCC(=O)Nc1ncc(C(F)(F)F)cc1Cl | 30.0* | -5.8 | 5.1 | 0.4 | 0.7 | D3 arrestin ag=-3.9%;D2 ag-3=1.5%
CCC(NC(C)C)C(O)c1ccc(O)c2[nH]c(=O)ccc12 (stereo not given) | -10.7 | -5.0 | -0.2 | 26.6 | 3.6 | D3 arrestin ag=?;D2 ag-3=20.9%
Cc1ccc(C2C(C#N)=C(N)Oc3cc(N)ccc32)cc1 (stereo not given) | 10.5 | -0.4 | 0.3 | -0.4 | -0.4
CC(Sc1nc2ccccc2[nH]1)C(=O)Nc1ccc2c(c1)OCCO2 (stereo not given) | 65.8* | -16.4 | -8.4 | 0.5 | -2.4 | D3 arrestin ag=-11.8%;D2 ag-3=-4.9%
COc1ccccc1N(C)S(=O)(=O)c1ccc(C(=O)NCCc2ccc(F)cc2)cc1 | -23.8 | -5.7 | -13.7 | -1.5 | 0.5
CCN1CCN(C(=O)CNC(=O)c2nn(-c3ccc(OC)cc3)c(=O)c3ccccc23)CC1 | -0.5 | -6.5 | -28.2 | 51.1* | -2.4 | D3 arrestin ag=-9.2%;D2 ag-3=-5.3%
C=CCOc1ccc(Br)cc1CNCC | 67.4* | -8.1 | -28.3 | 62.0* | -3.3 | D3 arrestin ag=9.4%;D2 ag-3=?
CCCCC(=O)OCc1c(-c2cccc(OC)c2)ncc2ccccc12 | 25.4 | -3.3 | -4.0 | -0.8 | 1.1 | D3 arrestin ag=-8.4%;D2 ag-3=1.6%
CCCN(CC(=O)Nc1ccccc1OC)C(=O)CSC(=S)N1CCCC1 | -0.1 | -3.5 | 0.9 | 2.1 | -4.8 | D3 arrestin ag=1.7%;D2 ag-3=-3.5%
O=C(O)c1n[nH]c2c1CCCCC2 | 20.5 | 17.1 | 3.2 | 1.0 | 1.0
COc1ccc(-c2cc(C#N)nc(Cl)n2)cc1 | 26.3 | -3.8 | 5.4 | 3.0 | -1.8 | D3 arrestin ag=-15.3%;D2 ag-3=-3.4%
CCOc1ccccc1N1C(=O)CC(N(O)c2ccccc2)C1=O (stereo not given) | -12.8 | 4.4 | 27.0 | 0.8 | ?
O=C(COc1coc(CN2CCN(c3ccccc3F)CC2)cc1=O)NC1CCCCC1 | 19.2 | 2.5 | -8.0 | 0.8 | 14.6 | D3 arrestin ag=12.0%;D2 ag-3=16.0%
O=C(Nn1cnc2ccccc2c1=O)c1ccc(Br)cc1 | 26.3 | -1.9 | -11.6 | 43.1* | 0.0 | D3 arrestin ag=29.3%;D2 ag-3=9.7%
Cc1ccccc1C(=O)N(Cc1nc(-c2ccc(Cl)cc2)no1)C(C)C | · | · | -6.8 | 0.6 | ·
O=C(CN1CCN(c2ccccn2)CC1)Nc1cccc(S(=O)(=O)N2CCCC2)c1 | 60.1* | -17.3 | -34.2 | 59.9* | 2.5 | D3 arrestin ag=?;D2 ag-3=28.2µM*
Cc1ccc(CN=c2c([N+](=O)[O-])nn(-c3ccc(Cl)cc3)n2O)cc1 | 11.3 | 4.8 | 1.7 | -1.2 | 1.4
COc1ccccc1NC(=O)CN1CCN(c2ccccc2)CC1 | 39.1* | -6.3 | -29.1 | 49.2* | 5.1 | D3 arrestin ag=-3.0%;D2 ag-3=8.8%
CN(C)c1ccc(NC(=O)CCN2CCN(c3ccccn3)CC2)cc1 | 84.6* | ? | -27.4 | 80.1* | ? | D3 arrestin ag=?;D2 ag-3=0.251µM*
CCc1ccc(OCC(O)CN2CCN(c3ccccc3)CC2)cc1 (stereo not given) | 109.5* | -12.4 | -13.2 | 74.1* | ? | D3 arrestin ag=?;D2 ag-3=?
CC1=C(C(N)=O)C(c2cccc(C)c2)n2nc(-c3cccc(C)c3)nc2N1 (stereo not given) | · | · | 16.2 | 1.8 | ·
COc1ccc([C@H](C)NC[C@H](O)c2ccc(O)c(NC=O)c2)cc1 | 4.2 | -17.4 | -4.9 | 33.4* | -3.4 | D3 arrestin ag=-1.1%;D2 ag-3=-0.2%
SMILES | D2 antagonist | D2 PAM-1 | D2 PAM-2 | D2 ag-1 | D2 ag-2 | others
O=C(O)c1ccc(CSc2nc3ccccc3c(=O)n2-c2ccccc2)cc1 | 48.3* | 26.2 | -18.0 | 58.0* | 5.6 | D3 arrestin ag=0.5%;D2 ag-3=-2.6%
O=C(CCc1nc2ccccc2c(=O)[nH]1)Nc1ccc(Cl)c(Cl)c1 | 54.3* | 15.0 | -22.8 | 70.4* | ? | D3 arrestin ag=?;D2 ag-3=?
COc1ccc(/C=N/NS(=O)(=O)c2ccccc2)cc1OS(=O)(=O)c1ccc(C)cc1 | 31.6* | -22.2 | 3.3 | 0.0 | -5.5
CC(C)(C)C(=O)Nc1nc(-c2ccc3c(c2)OCO3)cs1 | -2.5 | -18.2 | 21.6 | -0.6 | -2.7
Cc1ccc(S(=O)(=O)NCCSc2ncccn2)cc1 | 86.4* | -4.2 | -34.0 | 0.3 | -6.9
Cc1onc(-c2ccccc2)c1C(=O)NNC(=O)c1ccccc1 | 1.8 | 0.0 | 14.0 | -0.5 | -5.6
COc1cc2[nH]c(=S)nc(NCC3CCCO3)c2cc1OC (stereo not given) | 32.5* | -7.5 | 4.1 | -0.1 | -1.2 | D3 arrestin ag=1.4%;D2 ag-3=-6.0%
Cc1c(C(=O)O)sc2nc(/C=C/c3cccc(F)c3)[nH]c(=O)c12 | 4.2 | 5.2 | 4.7 | 0.6 | -1.7
CCNC(=S)NNC(=O)c1ccccc1OC(F)F | 32.7* | -12.4 | -22.1 | 26.0 | -0.5 | D3 arrestin ag=-22.7%;D2 ag-3=-4.4%
COc1cccc(-c2ncc3ccccc3c2CO)c1 | 0.4 | -15.2 | -9.4 | -0.2 | -1.4 | D3 arrestin ag=1.6%;D2 ag-3=-2.6%
O=C1OC(N2CCN(c3ccccn3)CC2)c2ccccc21 (stereo not given) | 33.8* | -5.7 | -22.8 | 55.2* | 8.6 | D3 arrestin ag=2.8%;D2 ag-3=25.7%
COc1ccc(NC(=O)CSc2nnc(C3CC3)n2C)cc1 | 5.1 | -13.0 | -0.7 | 2.2 | -0.8
CCOC(=O)N1CCN(C(=O)c2ccc3ccccc3c2)CC1 | -1.0 | 3.2 | -4.4 | 0.1 | -4.1
COCCn1c(CCC(=O)O)ccc1-c1cccs1 | 0.4 | 2.0 | 1.0 | 0.0 | -3.9
COc1ccc(OCCCC(=O)NNC(=O)CCN2CCN(c3ccccc3)CC2)cc1 | 70.9* | -7.9 | -23.9 | 82.8* | 7.1 | D3 arrestin ag=18.7%;D2 ag-3=15.2%
CC(C)CC[n+]1ccccc1/C=C/c1ccc(N(C)C)cc1 | 4.6 | -9.7 | 10.6 | 10.4 | -1.8 | D3 arrestin ag=10.4%;D2 ag-3=17.1%
CCC(C)Nc1nc(-c2cccc(OC)c2O)nc2ccccc12 (stereo not given) | 8.8 | ? | -6.5 | 5.3 | 2.0 | D3 arrestin ag=5.9%;D2 ag-3=13.2%
